Bioassay records (PubChem BioAssay)
D1 potentiator = human D1 dopamine receptor positive modulation. potentiation, % at 10 µM. HEK293 TREx D1 cells, calcium flux, dopamine EC20 potentiation. P21728. hit rate 0.036% among 360,000; in the data active = potentiation above about 30%; note: 0% is about no effect
D1 agonist = activates the human D1 dopamine receptor. activation, % at 2 µM. hit rate 1% among 360,000. AID 504660. P21728. HEK293 T-REx D1 cells, calcium flux, agonist mode; note: 0% is about no effect
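Agonism was scored from calcium flux recorded over 180 s (1 read/s) after pintool compound addition, following a 10-cycle baseline. Cells were inducible force-coupled HEK293 TREx D1, plated overnight at 30 C and loaded with no-wash calcium dye.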
TRHR enhancer = allosteric enhancers of human TRH receptor | AID 493056 | hit rate 0.66% among 360,000 | enhancement, % at 2 µM | P34981 | TRHR cells, fluo-8 calcium fluorescence, EC20 TRH enhancement; in the data active = enhancement above about 30%; note: 0% is about no effect
Target sequence (P34981 whole entry, looked up): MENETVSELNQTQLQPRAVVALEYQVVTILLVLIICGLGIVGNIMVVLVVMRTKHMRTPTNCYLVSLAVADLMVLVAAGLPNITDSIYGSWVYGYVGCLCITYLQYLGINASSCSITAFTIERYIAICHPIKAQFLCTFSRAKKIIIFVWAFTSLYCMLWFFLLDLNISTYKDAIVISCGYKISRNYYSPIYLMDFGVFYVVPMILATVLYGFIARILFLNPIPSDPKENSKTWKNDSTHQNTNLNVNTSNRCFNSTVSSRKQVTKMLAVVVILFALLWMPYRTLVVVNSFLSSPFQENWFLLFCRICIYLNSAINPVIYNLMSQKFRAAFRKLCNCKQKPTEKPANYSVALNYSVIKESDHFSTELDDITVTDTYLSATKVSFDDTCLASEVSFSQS
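Enhancer read-out: after compound pinning and an initial kinetic agonist-mode read, an EC20 of TRH (10 nM final) was injected and fluo-8 calcium signal (Ex 480/Em 530) followed at 1 s/cycle for 100 cycles in TRHR-expressing cells.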
TRHR agonist = agonists of human TRH receptor; TRHR cells, calcium flux fluo-8, FDSS agonist mode; activation, % at 2 µM; hit rate 0.18% among 360,000; P34981; AID 493084; note: 0% is about no effect
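In this calcium-flux screen, cells bearing human TRHR are dye-loaded with fluo-8, baselined for 10 cycles, then exposed to library compounds; positive kinetic calcium responses during the agonist phase mark hits, with TRH as control.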
D1 antag = blocks dopamine activation of the human D1 receptor; HEK293 TREx D1 cells, calcium flux, dopamine EC80; active compounds read low; activity change, negative = inhibition, % at 10 µM; hit rate 3.2% among 360,000; AID 504652; in the data active = activity change below about -30%; note: % is set by controls: 0 for no effect and ±100 for the full control effect
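Kinetic fluorescence of a calcium dye serves as the read-out. D1-expressing Hek293 Trex cells, induced overnight at 30 C, are exposed to compound for 180 s before an EC80 dopamine addition, then read 180 s further.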
* marks the source's active call; other numbers are inactive results; / = not tested or not shown; ! = not active in a repeat. Hits are enriched below; roughly 4.6% of the tested compounds scored in any of these assays. Cut-off read from the data, not from the text of the source, unless noted: active = activation above about 30%; inactive = the rest.

SMILES	D1 potentiator	D1 agonist	TRHR enhancer	TRHR agonist	D1 antag
CCCCN1C=CC(=C2N=c3cccc([N+](=O)[O-])c3=N2)C=C1	-2	-1	0	0	-4
CN(CC(=O)Nc1ccccc1C(F)(F)F)C(=O)c1ccc2c(=O)n3c(nc2c1)CCC3	-5	3	6	0	-32*
COc1cc2c(cc1OC)C(c1cccs1)N(C(=O)c1cccc(S(=O)(=O)N(C)C)c1)CC2 (stereo unspecified)	-1	3	-19	0	3
O=C(c1c(F)cccc1F)N1CCCC(c2nc(-c3ccc(F)cc3)no2)C1 (stereo unspecified)	2	6	3	0	-31*
Cc1cc2nc(CCl)cc(=O)n2[nH]1	-3	2	-1	0	5
COCCN(Cc1ccccc1)C(=O)c1cccc(S(=O)(=O)N(C)c2c(C)n(C)n(-c3ccccc3)c2=O)c1	1	3	-4	0	3
CC(=O)Nc1ccc(OCC(=O)N(CC(C)C)C2CCS(=O)(=O)C2)cc1 (stereo unspecified)	1	3	6	1	4
Cc1cc(C)cc(Nc2nc3c(S(=O)(=O)c4cccc(Cl)c4)nnn3c3ccsc23)c1	-6	1	7	0	4
CCOC(=O)c1c(C)[nH]c(C(C)=O)c1C	5	1	4	1	-23
NC(=O)[C@@H]1CCCCNc2c(F)cc([N+](=O)[O-])cc2C(=O)N[C@@H](CC(=O)O)C(=O)NCC(=O)N1	2	0	-1	0	7
Cc1ccc2c(CC(=O)Nc3ccc(S(=O)(=O)N4CCCCC4)cc3)coc2c1	0	5	1	2	-73*
NC1=NC2(CCCCC2)N=C(Nc2ccc(Br)cc2)N1	-11	2	1	-1	-37*
Cc1ccccc1NC(=O)CSCC(=O)Nc1ccccc1C	0	2	6	0	0
O=C(O)c1ccc(Cl)c(NCc2cccs2)c1	-2	0	32*	0	5
CSCCC(NC(=O)c1ccc(Cl)cc1)C(=O)OCC(=O)Nc1ccc(C#N)cc1 (stereo unspecified)	-7	4	-5	0	-40*
CN(C)C=Nc1ncc2c([nH]c3ccccc32)c1C#N	1	-1	12	0	30
O=C1CCCN1CCCNc1ncnc2c1[nH]c1ccc(Cl)cc12	-1	1	12	0	-88*
Cc1cc(OCCCn2c(CCNC(=O)C3CCCCC3)nc3ccccc32)ccc1Cl	-4	44*	6	-2	-30
CC(C)[C@H](NC(=O)OC(C)(C)C)c1nnc(SCc2cccc(F)c2)o1	-1	-3	3	0	10
Cc1ccc2nc(-c3ccco3)c(Nc3ccc4c(c3)OCCO4)n2c1	-1	1	-1	2	5
CCN(CC)S(=O)(=O)c1cccc(S(=O)(=O)N2CCCCC2)c1	-6	3	-8	0	-33*
CN1/C(=C\C=C2/SC(=S)N(CC(=O)O)C2=O)C(C)(C)c2ccccc21	-10	182*	-21	112*	-26
COc1ccc(CCNc2nc(-c3cccnc3)cs2)cc1OC	-4	4	5	0	-5
Clc1ccc(OCCCNCc2ccccc2)c2ccccc12	16	31*	2	1	-2
COc1cccc(CNCCNC(=O)c2ccco2)c1OC	0	3	29	-2	-8
SMILES	D1 potentiator	D1 agonist	TRHR enhancer	TRHR agonist	D1 antag
COc1ccc(CC2(C)OC(c3ccc(C)cc3)=NN2C(C)=O)cc1 (stereo unspecified)	-5	6	8	-1	13
CC(=O)c1ccc(OCc2cc(C(=O)N3CCC(Oc4ccccc4C)CC3)no2)cc1	-6	26	-6	1	-53*
COc1ccc(Cc2nnc(NC(=O)CSc3ccc(C)cc3)s2)cc1OC	6	224*	9	0	-1
S=c1[nH]nc(-c2ccccc2Cl)n1/N=C/C=C/c1ccco1	-4	1	19	0	-36*
C/C(=N\NC(=O)c1ccncc1)c1cc2ccccc2o1	-3	0	2	0	-26
COC(=O)/C=C(\C)N=Nc1c(O)[nH]c2ccccc12	-4	144*	-6	8	26
Fc1ccc(CNC(=S)NC2CCCCC2)cc1	-2	3	2	0	/
O=C1c2ccccc2C(=O)N1CCc1csc(NNc2nc(CCN3C(=O)c4ccccc4C3=O)cs2)n1	-3	2	1	0	-1
CCOC(=O)c1oc2ccc(S(=O)(=O)n3nc(-c4ccc(C)cc4)cc3N)cc2c1C	-1	1	42*!	1	-9
C=CCOc1ccc2ccccc2c1CNn1c(C)n[nH]c1=S	-2	1	4	-1	5
Cc1cc(C)c(S(=O)(=O)Nc2ccc(C(N)=O)cc2)c(C)c1	-2	2	1	0	-43*
CCCC(=O)Nc1cc(-c2nc3cccnc3s2)ccc1C	-3	49*	15	0	24
CCOc1ccc(NC(=O)c2cnn3c2NC(c2ccccc2)=CC3c2cccc(OC)c2OC)cc1 (stereo unspecified)	-3	5	-7	0	-8
CC(=O)c1ccc(OCc2ncc(C(F)(F)F)cc2Cl)cc1	-1	2	1	0	-3
CC(C)(CO)NCc1ccccc1OCC(=O)Nc1ccccc1	-4	6	-3	0	-18
O=C(CCNC(=O)c1ccccc1Cl)OCC(=O)c1ccccc1	3	1	-5	0	-7
COc1ccc(OC)c(/C=C2/Sc3ccccc3C2=O)c1	8	312*	3	66*	-2
C=CCN1C(=O)C(Cc2cccc(C)c2)SC1=Nc1ccc(C(=O)O)cc1 (stereo unspecified)	-2	6	-2	0	-25
COc1cccc(NC(=O)C2CCCN(S(=O)(=O)c3c(C)[nH]c(=O)[nH]c3=O)C2)c1 (stereo unspecified)	6	0	-6	0	1
CCOc1ccc(-c2ccc(C=O)o2)c([N+](=O)[O-])c1	-5	-1	2	0	-17
CC1CCN(S(=O)(=O)c2nnc(NC(=O)c3cccc(Br)c3)s2)CC1	0	1	-1	0	10
CCC(C)NC(=O)c1cn(CC)c2ccc(S(=O)(=O)N3CCc4ccccc4C3)cc2c1=O (stereo unspecified)	9	0	1	-1	1
C=CCc1cccc(/C=N/n2cnnc2)c1O	-6	12	32*	0	-9
CC(C)Sc1nnc(SCC(=O)N(C)C2CCS(=O)(=O)C2)s1 (stereo unspecified)	1	0	9	0	15
COc1ccc(NC(=O)CNC(=O)c2ccco2)cc1	-4	5	-3	1	-1
COc1ccc(NC(=O)COC(=O)CCNS(=O)(=O)c2ccccc2)cc1OC	-2	3	-5	0	-9
